Calls of active or inactive are those of the source.
Assay: growth of efflux-deficient E. coli DRC39 – strain DRC39, OD650, 48 h, E. coli filamentation inducers, primary screen (AID 1179);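 note: screen aims at cell division blockers that make cells filament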
Details: E. coli DRC39 delta-acrAB growth, higher = more signal, called active from +8 up or from −8 down

Row | Structure (SMILES) | z-score
1 | COCCOC(=O)N1C(=O)[C@@]2(c3cc(C#CCNC(N)=O)ccc31)[C@H](C(=O)Nc1nc3ccccc3s1)[C@H]1C(=O)O[C@H](c3ccccc3)[C@H](c3ccccc3)N1[C@@H]2c1ccc(OCCO)cc1 | -0.463 (inactive)
2 | C=CCOC(=O)[C@H]1[C@@H]2C(=O)O[C@@H](c3ccccc3)[C@@H](c3ccccc3)N2[C@@H](c2ccc(OCCOC(=O)[C@H]3C[C@H]4C(=O)N[C@@H](CCCC[N+](C)(C)C)C(=O)N4[C@H]3c3ccc(O)cc3)cc2)[C@]12C(=O)Nc1ccc(I)cc12 | -0.473 (inactive)
3 | C=CCOC(=O)[C@H]1[C@@H]2C(=O)O[C@@H](c3ccccc3)[C@@H](c3ccccc3)N2[C@@H](c2ccc(OCCOC(=O)[C@H]3C[C@H]4C(=O)N[C@@H](CCCCN(C)C)C(=O)N4[C@H]3c3ccc(O)cc3)cc2)[C@]12C(=O)Nc1ccc(I)cc12 | -1.24 (inactive)
4 | C=CCN1C(=O)[C@@]2(CC=C)N=C(c3ccc(OCCCO)cc3)O[C@H]2c2ccccc21 | 2.46 (inactive)

Assay: viability profiling in RPMI8226 myeloma cells – cell-based, resazurin fluorescence, basal, 24 h, PK04 Diversity Set, profiling panel (AID 1180);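 note: RPMI8826 multiple myeloma cell line at 5000 cells per well; test concentration not given here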
Details: higher = more signal

Row | Structure (SMILES) | z-score
5 | COC(=O)[C@@]1(Cc2ccc(F)cc2)[C@H]2c3cc(C(=O)N4CCCC4)n(Cc4ccc(S(C)(=O)=O)cc4)c3C[C@H]2CN1C(=O)c1ccccc1 | -0.948
6 | CO[C@H]1O[C@H](CO)[C@@H](OC(=O)Nc2ccc(C(F)(F)F)cc2)[C@H](OC(=O)Nc2ccc3c(c2)OCO3)[C@@H]1OC(=O)Nc1ccc2c(c1)OCO2 | -1.97
7 | O=C1O[C@@H](c2ccccc2)[C@@H](c2ccccc2)N2[C@@H](c3ccccc3OCCO)[C@]3(C(=O)Nc4ccccc43)[C@@H](C(=O)Nc3nc4ccccc4s3)[C@H]12 | -5.15
8 | Cc1ccc(S[C@]2(C(=O)NCCCN(C)C)CC(=O)N(Cc3cc(C(F)(F)F)cc(C(F)(F)F)c3)[C@@H]2c2ccc(CO)cc2I)cc1 | -2.62
9 | O=C1c2ccccc2[C@](Cc2ccccc2I)(C(=O)NCC(F)(F)F)[C@H](c2ccc(CO)cc2)N1Cc1ccccc1Cl | 0.417
10 | O=C(NCCN1CCOCC1)[C@@H]1c2ccccc2C(=O)N(C2CCCCC2)[C@H]1c1ccc(CO)cc1 | 0.872
11 | CC#CC(=O)Oc1ccccc1C=CC(=O)OCC | 0.485
12 | COC(=O)[C@@]1(CCS(=O)(=O)c2ccccc2)N=C(c2ccc(OCCCO)cc2)O[C@H]1c1ccccc1CN=[N+]=[N-] | -2.55
13 | C=CC1(C(=O)OC)CC=C(C(=O)OC)CC1 (centres undefined) | 1.08
14 | CC(C)C(CO)N1C(=O)[C@@H]2C3C(=O)OCCC/C=C\[C@H]3OC23C=CCN(CCN2CCOCC2)C(=O)[C@@H]13 (some centres undefined) | -0.586
15 | COc1cc(C(O)C2C=CC3C(=O)NC(=O)C3N2Nc2ccccn2)cc(OC)c1OC (centres undefined) | -2.04
16 | COC(=O)[C@@]1(Cc2ccccc2)[C@H]2c3cc(C(=O)N4CCCC4)n(Cc4ccc(S(C)(=O)=O)cc4)c3C[C@H]2CN1C(=O)c1ccccc1 | -1.14
17 | C=C[C@@H](COC(=O)OC(C)(C)C)N(Cc1ccc(OC)cc1)S(=O)(=O)c1ccc(Br)cc1 | -0.918
18 | COC(=O)[C@H](Cc1ccccc1)N[C@@H](/C=C/C1CC1)[C@H](O)Cc1ccccc1 | 0.484
19 | O=C1c2ccccc2[C@](Cc2ccccc2I)(C(=O)NCCN2CCOCC2)[C@H](c2ccc(CO)cc2)N1C1CCCCC1 | -0.954
20 | CCOC(=O)[C@H]1C/C=C/C[C@H](C(=O)OCC)C(=O)O[C@H]2[C@@H](OC)O[C@H](CO)[C@@H](OC(=O)c3c(OC)cccc3OC)[C@@H]2OC1=O | -3.51
21 | CCOC(=O)C[C@H]1[C@H](OC(=O)c2ccc(C(=O)c3ccccc3)cc2)[C@@H](NC(=O)c2ccc3ccccc3c2)c2cc(OCCCO)ccc2N1C(=O)Cc1ccc(OC)cc1 | 0.287
22 | CCC(CC)C(O)C1C=CC2C(=O)NC(=O)C2N1Nc1ccccn1 (centres undefined) | -1.11

Row | Structure (SMILES) | z-score
23 | COc1ccc([Si](C)(C)[C@H]2[C@H](CC(=O)N3Cc4ccccc4C[C@H]3CO)O[C@@]3(C(=O)N(Cc4cccc(N5CCC5=O)c4)c4ccccc43)[C@@H]2C)cc1 | -2.01
24 | OCCCC1=CC(c2cccs2)N(Cc2cc3c(cc2Br)OCO3)CC1 (centres undefined) | -0.829
25 | CCCCCCc1nc(-c2ccc(OC)nc2)cc2c1[Si](C(C)C)(C(C)C)O[C@H]2c1ccccc1 | 0.732
26 | COc1ccc([Si](C)(C)[C@H]2[C@H](CCO)O[C@@]3(C(=O)N(Cc4ccc(N(C=O)c5ccccc5)cc4)c4ccccc43)[C@@H]2C)cc1 | -2.77
27 | O=C(NCCO)C1=C[C@H](Oc2ccccc2I)[C@@H](O)[C@H](N(Cc2ccco2)C(=O)Cc2ccccc2)C1 | -0.328
28 | C=C[C@H](C)[C@@H](OC(=O)Nc1ccc(OC)cc1)c1ccc(O)c2ccccc12 | -2.9
29 | C=C(COC)/C(=C/C[C@H](OC(C)=O)c1ccc(CO)o1)c1cc(C(=O)OC)ccc1OC | -0.746
30 | COC(=O)[C@@]1(Cc2ccccc2)[C@H]2c3cc(C(=O)N(C)C)n(Cc4ccsc4Br)c3C[C@H]2CN1C(=O)c1ccccc1 | -3.12
31 | COc1ccc([Si](C)(C)[C@@H]2[C@@H](CCO)O[C@]3(C(=O)N(Cc4ccc(N(C=O)c5ccccc5)cc4)c4ccccc43)[C@H]2C)cc1 | -2.25
32 | CN(C)CCCCCCNC(=O)[C@H]1C[C@H]2C(=O)N3CCC[C@H]3C(=O)N2[C@H]1c1ccc(O)cc1 | -0.0213
33 | O=C(CS)NCCCCCCNC(=O)[C@@H]1C[C@@H]2C(=O)NCC(=O)N2[C@@H]1c1cccc(OCCO)c1 | -0.252
34 | COC(=O)[C@@]1(Cc2ccc(F)cc2)[C@H]2c3cc(C(=O)N(C)C)n(Cc4ccccc4)c3C[C@H]2CN1C(=O)c1ccccc1 | -2.86
35 | C=CCNC(=O)[C@H]1[C@@H]2C(=O)O[C@@H](c3ccccc3)[C@@H](c3ccccc3)N2[C@@H](c2ccccc2OCCO)[C@]12C(=O)Nc1ccc(C#CCC(C(=O)OC)C(=O)OC)cc12 | -7.24
36 | COCCOC(=O)N1C(=O)[C@@]2(c3cc(C#CCNC(N)=O)ccc31)[C@H](C(=O)Nc1nc3ccccc3s1)[C@H]1C(=O)O[C@H](c3ccccc3)[C@H](c3ccccc3)N1[C@@H]2c1ccc(OCCO)cc1 | -0.397
37 | C=CCOC(=O)[C@H]1[C@@H]2C(=O)O[C@@H](c3ccccc3)[C@@H](c3ccccc3)N2[C@@H](c2ccc(OCCOC(=O)[C@H]3C[C@H]4C(=O)N[C@@H](CCCC[N+](C)(C)C)C(=O)N4[C@H]3c3ccc(O)cc3)cc2)[C@]12C(=O)Nc1ccc(I)cc12 | -0.078
38 | C=CCOC(=O)[C@H]1[C@@H]2C(=O)O[C@@H](c3ccccc3)[C@@H](c3ccccc3)N2[C@@H](c2ccc(OCCOC(=O)[C@H]3C[C@H]4C(=O)N[C@@H](CCCCN(C)C)C(=O)N4[C@H]3c3ccc(O)cc3)cc2)[C@]12C(=O)Nc1ccc(I)cc12 | -0.973
39 | C=CCN1C(=O)[C@@]2(CC=C)N=C(c3ccc(OCCCO)cc3)O[C@H]2c2ccccc21 | -3.54
